Reference: PubChem BioAssay AID1347414 (National Center for Advancing Translational Sciences (NCATS), 2020)
Records with an inconclusive call do not appear. A number with no mark means an inactive call. Activity calls are given as the source filed them. The call rests on the fitted dose curve; in most records, active means well fitted inhibition curve with a large enough effect; inconclusive means small, poorly fitted or top-dose-only effect; inactive means no such curve, though single readings can be large or run the other way.

Assay: qHTS to identify inhibitors of the type 1 interferon - major histocompatibility complex class I in skeletal muscle: Secondary screen by immunofluorescence; further: nearly all actives have a fitted effect of over 70% in size;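 on activity change, negative = inhibition: digitonin at 100 µM served as the cytotoxic control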
Conditions: C25cl48 myoblasts, IFN-b induced HLA-ABC immunofluorescence, 24 h, Viability; series mostly up to 49.8 µM; activity change, negative = inhibition: at the top concentration
How it was run: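 HLA-ABC immunofluorescence, with nuclear and cell-body stains, was quantified by laser scanning cytometry. Read-out followed 24 h of IFN-beta (4.0 ng/ml) stimulation of C25cl48 human myoblasts with compounds titrated 1:3 over 11 points from 50 uM, with ruxolitinib as inhibitor control.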
On the % scale 0 is the no-effect control and ±100 the full control effect; potency means the concentration at half of the fitted maximal effect.

SMILES | Potency | activity change, negative = inhibition
O=C(/C=C/c1ccc2ccc(C(F)(F)F)cc2n1)c1ccncc1 | 3.64 µM (active) | –
Cc1c(C(=O)Nc2ccc(Oc3ccnc4[nH]cc(-c5ccccc5)c34)c(F)c2)c(=O)n(-c2ccc(F)cc2)n1C | – | -17.2%
CC(=O)Oc1ccc(C2(c3ccc(OC(C)=O)cc3)C(=O)Nc3ccccc32)cc1 | – | 12.6%
COc1cccc2c1C(=O)c1c(O)c3c(c(O)c1C2=O)C[C@@](O)(C(=O)CO)C[C@@H]3O[C@H]1C[C@H](N)[C@H](O)[C@H](C)O1 | – | 2.3%
COc1ccc(F)c(F)c1C(=O)c1cnc(NC2CCN(S(C)(=O)=O)CC2)nc1N | – | 1.88%
CO[C@H]1C(=O)[C@]2(C)[C@@H](OC)C[C@H]3OC[C@@]3(OC(C)=O)[C@H]2[C@H](OC(=O)c2ccccc2)[C@]2(O)C[C@H](OC(=O)[C@H](O)[C@@H](NC(=O)OC(C)(C)C)c3ccccc3)C(C)=C1C2(C)C | – | 0.182%
C[C@H](Nc1ncnc2nc[nH]c12)c1cc2cccc(Cl)c2c(=O)n1-c1ccccc1 | – | -1.87%
CN(c1ncccc1CNc1nc(Nc2ccc3c(c2)CC(=O)N3)ncc1C(F)(F)F)S(C)(=O)=O | – | -17.6%
NC(=O)Nc1sc(-c2ccc(F)cc2)cc1C(N)=O | – | -1.64%
COc1cccc2c1C(=O)c1c(O)c3c(c(O)c1C2=O)C[C@@](O)(C(=O)CO)C[C@@H]3O[C@H]1C[C@H](N)[C@H](OC2CCCCO2)[C@H](C)O1 (some centres not stated) | – | 4.58%
Cc1ccc(C(N)=O)cc1Nc1nccc(-c2cn(C(C)C)c3cnccc23)n1 | – | 0.513% [at 99.5 µM]
Cn1ncc2cc(-c3cnc(N)c(Cl)c3N3CCC4(CCNC4=O)CC3)ccc21 | – | -17.9%
N#CCC1(n2cc(-c3ncnc4[nH]ccc34)cn2)CN(C2CCN(C(=O)c3ccnc(C(F)(F)F)c3F)CC2)C1 | – | -0.546%
O=C(NC1CCNCC1)c1[nH]ncc1NC(=O)c1c(Cl)cccc1Cl | – | 8.03%
C[C@@H]1CCN(C(=O)CC#N)C[C@@H]1N(C)c1ncnc2[nH]ccc12 | – | 0.722%
Cc1ccc(NC(=O)NCc2ccc3c(c2)CN(C2CCC(=O)NC2=O)C3=O)cc1Cl (configuration not stated) | – | 9.81%
CCNC(=O)c1noc(-c2cc(C(C)C)c(O)cc2O)c1-c1ccc(CN2CCOCC2)cc1 | – | 23.3%
CC(C)c1cc(-c2n[nH]c(=O)n2-c2ccc3c(ccn3C)c2)c(O)cc1O | – | 3.75%
COc1ccc(-c2nc(N3CCOCC3)c3sc(CN(C)c4ncc(C(=O)NO)cn4)cc3n2)cn1 | – | -4.79%

SMILES | Potency | activity change, negative = inhibition
COc1cc(F)ccc1-c1ncnc(Nc2cccc(CS(C)(=N)=O)c2)n1 (configuration not stated) | – | 4.68%
CC(C)C[C@H](NC(=O)CNC(=O)c1cc(Cl)ccc1Cl)B1OC(=O)CC(CC(=O)O)(C(=O)O)O1 (some centres not stated) | – | -1.81%
O=C1Nc2ccccc2C1(c1ccc(O)cc1)c1ccc(O)cc1 | – | 6.86%
Cc1cc(Nc2cc(CN3CCOCC3)c3nc(C)c(Cc4ccc(Cl)cc4F)n3n2)n[nH]1 | 20.5 µM (active) | –
CC1(C)CC(=O)c2c(C(F)(F)F)nn(-c3ccc(C(N)=O)c(NC4CCC(OC(=O)CN)CC4)c3)c2C1 (configuration not stated) | – | 1.4%
O=c1[nH]c2cc(Cl)ccc2c(O)c1-c1ccc(Oc2ccccc2)cc1 | – | 2.3%
O=[N+]([O-])c1ccc2c(c1)S(=O)(=O)C=C2 | 5.14 µM (active) | –
COc1cccc2c1C(=O)c1c(O)c3c(c(O)c1C2=O)C[C@@](O)(C(=O)CO)C[C@@H]3O[C@H]1C[C@H](N)[C@@H](O)[C@H](C)O1 | – | 8.44%
O=C1NC(=O)[C@@H](c2c[nH]c3ccccc23)[C@H]1c1cn2c3c(cccc13)CCC2 | – | 9.87%
COc1ccc(-c2ccc3ncc4c(c3c2)n(-c2ccc(N3CCNCC3)c(C(F)(F)F)c2)c(=O)n4C)cn1 | 1.02 µM (active) | –
CN1CCC(c2c(O)cc(O)c3c(=O)cc(-c4ccccc4Cl)oc23)C1CO (configuration not stated) | – | -0.712%
C[C@]12C=CC(=O)C=C1CC[C@H]1[C@@H]3C[C@@H](O)[C@](O)(C(=O)CO)[C@@]3(C)C[C@H](O)[C@@]12F | – | 6.5%
Cc1ccc(-c2ncn(-c3ccc(Nc4nccc(-c5cccc(N6CCOCC6)c5)n4)cc3)n2)cn1 | – | -0.586%
Cn1cc(CNCC2CCN(c3ncc(C(=O)NO)cn3)CC2)c2ccccc21 | – | 13.2%
CC(=O)c1ccc2c(c1)c1cc(C(C)=O)ccc1n2CCNC(C)C | – | 3.4%
Cc1cc(O)c(-c2ccc([C@@H](C)CN(C)C)cc2)c2c1[nH]c(=O)c1sccc12 | – | -26.3%
CC(=O)NCC(=O)N1[C@@H]2CC[C@H]1c1ccc(Nc3ncc(C(F)(F)F)c(NC4CCC4)n3)cc12 | – | -12.4%
CC(C)c1c2cc(-c3ccnc(NC4CCC(NC5CCOCC5)CC4)n3)ccc2nn1C (configuration not stated) | – | -7.1%
